In PubChem BioAssay (NCI) one finds growth data, which are given here for 20 molecules.

What all share (assay): NCI-60 one-dose screen, 48 h (100 = growth as untreated, 0 = no growth, -100 = all killed)
For one assay, the system named is T-47D breast. To be noted: 10 µM.
The subject of another assay is BT-549 breast. To be noted: 10 µM.
The next assay concerns MDA-MB-435 melanoma. Conditions: 10 µM.
The test system of another assay is SW-620 colon. To be noted: 10 µM.
The subject of another assay is MCF7 breast. To be noted: 10 µM unless noted.
The test system of the next assay is HCT-116 colon. To be noted: 10 µM.
The next assay deals with KM12 colon. To be noted: 10 µM.
The test system of the next assay is HCC-2998 colon. Conditions: 10 µM.

Structures are written as SMILES. The panel holds about 83,000 compounds, 20% with a hit somewhere; the sample as a whole holds those more often.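 Single-dose data. Exposure time 48 hours. Values below 10 considered active.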 Unmarked numbers belong to inactive results. Calls of active or inactive are those of the source.

As to `C=CC(O)CCC` (stereo not given), the growth in the assay on T-47D breast was 113%; with BT-549 breast, 112%; in the assay with MDA-MB-435 melanoma, 90.4%; in the assay on SW-620 colon, 101%; with MCF7 breast, 95.3%; in the assay with HCT-116 colon, 112%. The growth in the assay with KM12 colon is 109%.

With `COC(=O)c1ccccc1N(C)C`, the growth with T-47D breast is 93.5%; with BT-549 breast, 103%; in the assay with MDA-MB-435 melanoma, 108%; in the assay with SW-620 colon, 107%; with MCF7 breast it was 97.1%; with HCT-116 colon it was 98.4%. Also, the growth in the assay on HCC-2998 colon is 113%; in the assay on KM12 colon it was 107%.

For `NC(=S)N/N=C/c1ccc(N)cc1`, the growth with T-47D breast was 93.9%; in the assay on BT-549 breast, 96.3%; in the assay on MDA-MB-435 melanoma it was 105%; in the assay with SW-620 colon, 104%; in the assay with MCF7 breast, 94.8%; in the assay on HCT-116 colon, 94.1%. The growth with HCC-2998 colon is 104%; in the assay with KM12 colon it was 103%.

`CC(=O)c1ccc(C(C)(C)C)cc1`: the growth in the assay with T-47D breast was 98.2%; with BT-549 breast, 102%; in the assay on MDA-MB-435 melanoma it was 106%; in the assay on SW-620 colon it was 110%; with MCF7 breast, 94.5%; in the assay on HCT-116 colon, 97.5%. Besides, the growth in the assay on HCC-2998 colon was 96.2%; with KM12 colon, 102%.

Turning to `CN(C)c1ccc(CNC(C(=O)c2ccccc2)c2ccccc2)cc1` (stereo not given), the growth was 98.9% with T-47D breast; 98% with BT-549 breast; 107% in the assay on MDA-MB-435 melanoma; 101% in the assay with SW-620 colon; 107% in the assay on MCF7 breast; 50.8% in the assay on HCT-116 colon. The figures for the growth with HCC-2998 colon and with KM12 colon were 106% and 98.6%, respectively.

In the case of `c1ncc2[nH]cnc2n1`, the growth is 94.5% in the assay on T-47D breast; 106% in the assay on BT-549 breast; 108% in the assay with MDA-MB-435 melanoma; 96.7% in the assay with SW-620 colon; 93.5% in the assay on MCF7 breast; 92.4% in the assay on HCT-116 colon. Also, in the assay on KM12 colon, the growth was 105%.

On to `CC(=O)OC1CC2C(C)(C)OC3CC(=O)OCC32C2CCC3(C)C(=CCC3c3ccoc3)C12C` (stereo not given), for which the growth in the assay on T-47D breast is 88.3%; in the assay with BT-549 breast, 126%; with MDA-MB-435 melanoma, 97.8%; with SW-620 colon, 112%; in the assay with MCF7 breast, 87.8%; in the assay on HCT-116 colon, 106%. Besides, in the assay on KM12 colon, the growth was 98.9%.

`CCCCOC(OCCCC)c1ccccc1`: the growth in the assay with T-47D breast is 100%; in the assay with BT-549 breast, 107%; in the assay with MDA-MB-435 melanoma, 112%; in the assay with SW-620 colon it was 110%; in the assay with MCF7 breast it was 97.8%; in the assay with HCT-116 colon it was 112%. For the same molecule, in the assay with KM12 colon, the growth is 110%.

With `c1cc[n+](C2c3ccccc3C([n+]3ccccc3)c3ccccc32)cc1` (stereo not given), the growth in the assay on T-47D breast was 75.5%; with BT-549 breast, 100%; in the assay on MDA-MB-435 melanoma, 79.3%; with SW-620 colon, 69.8%; in the assay on MCF7 breast, 68.8%; with HCT-116 colon, 68.2%. Also, the values for the growth in the assay on HCC-2998 colon and in the assay on KM12 colon were 68.2% and 56.7%, respectively.

Turning to `CC(C)(C)c1cc(O)c(C(C)(C)C)cc1O`, the growth is 95% with T-47D breast; 81.3% with BT-549 breast; 91.9% in the assay on MDA-MB-435 melanoma; 97% with SW-620 colon; 83.7% in the assay on MCF7 breast; 86.6% in the assay with HCT-116 colon. Moreover, the growth in the assay on KM12 colon is 101%.

Consider `COc1cc(-c2ccc(NC(=O)NC3CC3)c(OC)c2)ccc1NC(=O)NC1CC1`, for which the growth in the assay with T-47D breast is 82.8%; with BT-549 breast, 89.5%; with MDA-MB-435 melanoma, 99.4%; in the assay on SW-620 colon, 66.8%; in the assay on MCF7 breast, 72.4%; in the assay with HCT-116 colon it was 36.9%. The growth in the assay on KM12 colon was 71.8%.

On to `COc1cc2nn(-c3ccccc3N)nc2cc1OC`, for which the growth is 93.6% in the assay on T-47D breast; 81.3% in the assay on BT-549 breast; 96.8% with MDA-MB-435 melanoma; 105% with SW-620 colon; 90.7% in the assay with MCF7 breast; 103% in the assay with HCT-116 colon. Also, the growth with KM12 colon is 103%.

In the case of `CCCNc1ccc(C2=NCCCN2)cc1`, the growth in the assay with T-47D breast is 97.3%; with BT-549 breast it was 90%; with MDA-MB-435 melanoma, 95.9%; in the assay with SW-620 colon it was 102%; with MCF7 breast, 97.7%; in the assay with HCT-116 colon, 97%. Also, the growth in the assay on KM12 colon was 94.5%.

Consider `CCNc1nc2c(cnn2C)c(=O)[nH]1`, for which the growth in the assay with T-47D breast was 92.5%; in the assay with BT-549 breast it was 102%; in the assay with MDA-MB-435 melanoma it was 106%; with SW-620 colon, 97.9%; with MCF7 breast, 100%; with HCT-116 colon it was 99.2%. Further, the growth in the assay on KM12 colon was 108%.

Turning to `C[N+](C)(C)C(=O)c1ccccc1`, the growth is 90.4% with T-47D breast; 101% in the assay with BT-549 breast; 114% with MDA-MB-435 melanoma; 107% in the assay on SW-620 colon; 96.2% with MCF7 breast; 97.9% with HCT-116 colon. In addition, in the assay with KM12 colon, the growth is 112%.

In the case of `CC(C)=C(NC(=O)c1ccccc1)C(=O)O`, the growth with T-47D breast is 116%; in the assay with BT-549 breast, 110%; in the assay with MDA-MB-435 melanoma it was 110%; in the assay on SW-620 colon it was 102%; in the assay on MCF7 breast, 112%; in the assay with HCT-116 colon it was 117%. Also, the growth in the assay on KM12 colon is 99.6%.

On to `CCCCC(CC)COC(C)=O` (stereo not given), for which the growth in the assay on T-47D breast is 97.2%; in the assay with BT-549 breast, 107%; with MDA-MB-435 melanoma it was 105%; in the assay with SW-620 colon, 104%; in the assay with MCF7 breast it was 96%; in the assay with HCT-116 colon it was 108%. In addition, the growth in the assay on KM12 colon was 101%.

Take `CN(C)c1ccc2oc(=O)c3ccccc3c2c1`: the growth with T-47D breast is 96.1%; in the assay on BT-549 breast, 40.3%; in the assay on MDA-MB-435 melanoma it was 109%; with SW-620 colon, 85.2%; in the assay on MCF7 breast, 72.9%; in the assay on HCT-116 colon it was 83.2%. Besides, the growth with KM12 colon is 90.9%.

For `C/C(=N\NC(=O)c1ccccc1N)c1ccccc1O`, the growth in the assay on T-47D breast was 25.2%; in the assay on BT-549 breast, 72.2%; in the assay with MDA-MB-435 melanoma it was 57.8%; in the assay with SW-620 colon, 31.6%; in the assay on MCF7 breast, 5.19% (active); in the assay on HCT-116 colon, 7.72% (active). Also, in the assay with KM12 colon, the growth was 46.3%.

For the molecule `CCC(C)(O)c1ccc(C)cc1` (stereo not given), the growth with T-47D breast is 104%; with BT-549 breast, 105%; in the assay on MDA-MB-435 melanoma, 106%; in the assay with SW-620 colon, 98.2%; in the assay on MCF7 breast it was 100%; in the assay on HCT-116 colon, 108%. Further, the growth in the assay with KM12 colon is 100%.
